Measured values as given in PubChem BioAssay AID1159580 (chemical genetic matrix, 2015).
Values joined by “and” are separate entries in the source; they are usually repeats but may differ in a detail not shown here. Equal values may be shown once. The campaign covered roughly 5,500 compounds. About 2,000 (36%) were called active. Another 18% or so got no clear call; they are omitted. No stated cut-off is given here; in the data, active means normalized growth mostly below about 0.91 (no sharp cut-off); inconclusive means no clear call, values can overlap the other calls; inactive means mostly above about 0.92. The list shows a part of the results.

Assay: chemical genetic growth profiling, strain panel (AID 1159580);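 further: tested at 20 µM; growth read once vehicle control cultures reached saturation at 30 °C; 1 = growth at the plate median or of vehicle wells; lower values mean less growth of the strain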
Conditions: growth OD

Measured: normalized growth

Oc1c(Cl)c(Cl)c(Cl)c(Cl)c1Cl
active: S. cerevisiae deletion strains, locus YAL013W, strain DEP1, hits give low values 0.885 | S. cerevisiae deletion strains, locus YBR021W, strain FUR4, hits give low values 0.636 | S. cerevisiae deletion strains, locus YBR229C, strain ROT2, hits give low values 0.845 | S. cerevisiae deletion strains, locus YCL029C, strain bik1, hits give low values 0.672 | S. cerevisiae deletion strains, locus YDL035C, strain GPR1, hits give low values 0.834 | S. cerevisiae deletion strains, locus YDL074C, strain BRE1, hits give low values 0.704 | S. cerevisiae deletion strains, locus YDL101C, strain DUN1, hits give low values 0.885 | S. cerevisiae deletion strains, locus YDL134C, strain PPH21, hits give low values 0.816 | S. cerevisiae deletion strains, locus YDL185W, strain tfp1, hits give low values 0.176 | S. cerevisiae deletion strains, locus YDL192W, strain arf1, hits give low values 0.811 | S. cerevisiae deletion strains, locus YDR101C, strain arx1, hits give low values 0.758 | S. cerevisiae deletion strains, locus YDR150W, strain NUM1, hits give low values 0.786 | S. cerevisiae deletion strains, locus YDR162C, strain NBP2, hits give low values 0.607 | S. cerevisiae deletion strains, locus YDR318W, strain mcm21, hits give low values 0.686 | S. cerevisiae deletion strains, locus YDR388W, hits give low values 0.763 | S. cerevisiae deletion strains, locus YDR502C, strain sam2, hits give low values 0.73 | S. cerevisiae deletion strains, locus YEL061C, strain CIN8, hits give low values 0.819 | S. cerevisiae deletion strains, locus YER110C, hits give low values 0.383 | S. cerevisiae deletion strains, locus YER155C, strain BEM2, hits give low values 0.669 | S. cerevisiae deletion strains, locus YER167W, strain BCK2, hits give low values 0.659 | S. cerevisiae deletion strains, locus YGL078C, strain dbp3, hits give low values 0.759 | S. cerevisiae deletion strains, locus YGL086W, strain mad1, hits give low values 0.772 | S. cerevisiae deletion strains, locus YGL248W, strain PDE1, hits give low values 0.818 | S. cerevisiae deletion strains, locus YGR078C, strain PAC10, hits give low values 0.745 | S. cerevisiae deletion strains, locus YGR135W, strain pre9, hits give low values 0.732 | S. cerevisiae deletion strains, locus YGR229C, strain SMI1, hits give low values 0.594 | S. cerevisiae deletion strains, locus YGR252W, strain gcn5, hits give low values 0.637 | S. cerevisiae deletion strains, locus YHR030C, strain SLT2, hits give low values 0.792 and 0.128 | S. cerevisiae deletion strains, locus YHR079C, strain IRE1 (second series), hits give low values 0.659 | S. cerevisiae deletion strains, locus YHR079C, strain IRE1, hits give low values 0.111 | S. cerevisiae deletion strains, locus YHR094C, strain hxt1, hits give low values 0.75 | S. cerevisiae deletion strains, locus YHR129C, strain ARP1, hits give low values 0.775 | S. cerevisiae deletion strains, locus YHR200W, strain rpn10, hits give low values 0.755 | S. cerevisiae deletion strains, locus YIL066C, strain RNR3, hits give low values 0.71 | S. cerevisiae deletion strains, locus YIL125W, strain kgd1, hits give low values 0.463 | S. cerevisiae deletion strains, locus YIR030C, strain dcg1, hits give low values 0.688 | S. cerevisiae deletion strains, locus YJL095W, strain BCK1, hits give low values 0.635 and 0.181 | S. cerevisiae deletion strains, locus YJL134W, strain LCB3, hits give low values 0.835 | S. cerevisiae deletion strains, locus YJL168C, strain set2, hits give low values 0.757 | S. cerevisiae deletion strains, locus YJL187C, strain SWE1 (second series), hits give low values 0.818 | S. cerevisiae deletion strains, locus YJR043C, strain POL32, hits give low values 0.716 | S. cerevisiae deletion strains, locus YJR066W, strain TOR1, hits give low values 0.00405 | S. cerevisiae deletion strains, locus YJR075W, strain HOC1, hits give low values 0.71 | S. cerevisiae deletion strains, locus YKL009W, strain mrt4, hits give low values 0.569 | S. cerevisiae deletion strains, locus YKL068W, hits give low values 0.759 | S. cerevisiae deletion strains, locus YKL085W, strain MDH1 (second series), hits give low values 0.647 | S. cerevisiae deletion strains, locus YKL085W, strain MDH1, hits give low values 0.647 | S. cerevisiae deletion strains, locus YKL190W, strain CNB1, hits give low values 0.811 | S. cerevisiae deletion strains, locus YKR001C, strain vps1, hits give low values 0.3 | S. cerevisiae deletion strains, locus YLR039C, strain RIC1, hits give low values 0.332 | S. cerevisiae deletion strains, locus YLR058C, strain SHM2, hits give low values 0.801 | S. cerevisiae deletion strains, locus YLR102C, strain apc9, hits give low values 0.739 | S. cerevisiae deletion strains, locus YLR113W, strain HOG1, hits give low values 0.16 | S. cerevisiae deletion strains, locus YLR262C, strain YPT6, hits give low values 0.365 | S. cerevisiae deletion strains, locus YLR268W, strain sec22, hits give low values 0.718 | S. cerevisiae deletion strains, locus YLR330W, strain CHS5, hits give low values 0.778 | S. cerevisiae deletion strains, locus YLR342W, strain FKS1 (second series), hits give low values 0.743 | S. cerevisiae deletion strains, locus YLR371W, strain rom2, hits give low values 0.79 | S. cerevisiae deletion strains, locus YLR418C, strain cdc73, hits give low values 0.41 | S. cerevisiae deletion strains, locus YML016C, strain PPZ1, hits give low values 0.831 | S. cerevisiae deletion strains, locus YML032C, strain rad52, hits give low values 0.709 | S. cerevisiae deletion strains, locus YML124C, strain tub3, hits give low values 0.739 | S. cerevisiae deletion strains, locus YMR078C, strain ctf18, hits give low values 0.554 | S. cerevisiae deletion strains, locus YMR223W, strain ubp8, hits give low values 0.73 | S. cerevisiae deletion strains, locus YMR263W, strain SAP30, hits give low values 0.773 | S. cerevisiae deletion strains, locus YMR307W, strain GAS1, hits give low values 0.391 | S. cerevisiae deletion strains, locus YNL067W, strain RPL9B, hits give low values 0.791 | S. cerevisiae deletion strains, locus YNL153C, strain GIM3, hits give low values 0.85 | S. cerevisiae deletion strains, locus YNL183C, strain NPR1, hits give low values -0.00166 | S. cerevisiae deletion strains, locus YNL233W, strain BNI4, hits give low values 0.782 | S. cerevisiae deletion strains, locus YNL250W, strain rad50, hits give low values 0.585 | S. cerevisiae deletion strains, locus YNL271C, strain bni1, hits give low values 0.7 | S. cerevisiae deletion strains, locus YNL298W, strain CLA4, hits give low values 0.679 | S. cerevisiae deletion strains, locus YNL307C, strain MCK1, hits give low values 0.226 | S. cerevisiae deletion strains, locus YNL322C, strain KRE1, hits give low values 0.826 | S. cerevisiae deletion strains, locus YNR052C, strain pop2, hits give low values 0.802 | S. cerevisiae deletion strains, locus YOL147C, strain pex11, hits give low values 0.603 | S. cerevisiae deletion strains, locus YOR061W, strain CKA2, hits give low values 0.826 | S. cerevisiae deletion strains, locus YOR069W, strain VPS5, hits give low values 0.849 | S. cerevisiae deletion strains, locus YOR136W, strain idh2, hits give low values 0.828 | S. cerevisiae deletion strains, locus YOR144C, strain elg1, hits give low values 0.756 | S. cerevisiae deletion strains, locus YOR184W, strain ser1, hits give low values 0.584 | S. cerevisiae deletion strains, locus YOR231W, strain MKK1, hits give low values 0.106 | S. cerevisiae deletion strains, locus YOR316C, strain cot1, hits give low values 0.688 | S. cerevisiae deletion strains, locus YPL055C, strain LGE1, hits give low values 0.732 | S. cerevisiae deletion strains, locus YPL241C, strain CIN2, hits give low values 0.819 | S. cerevisiae deletion strains, locus YPL256C, strain CLN2, hits give low values 0.113 | S. cerevisiae deletion strains, locus YPR119W, strain clb2, hits give low values 0.691 | S. cerevisiae deletion strains, locus YPR141C, strain kar3, hits give low values 0.724 | S. cerevisiae deletion strains, locus YPR163C, strain tif3, hits give low values 0.562 | S. cerevisiae deletion strains, locus YPR167C, strain met16, hits give low values 0.731 | S. cerevisiae deletion strains, strain wtn01, hits give low values 0.732 | S. cerevisiae strains, strain wild type, hits give low values 0.809
inactive: S. cerevisiae deletion strains, locus YIL073C, strain SPO22, hits give low values 0.801 | S. cerevisiae deletion strains, locus YNL128W, strain TEP1, hits give low values 0.878 | S. cerevisiae deletion strains, locus YOL006C, strain TOP1, hits give low values 0.739 | S. cerevisiae deletion strains, locus YOL012C, strain htz1 0.527
